Results taken from PubChem BioAssay (Tox21).
Values joined by “and” are separate entries in the source; they are usually repeats but may differ in a detail not shown here. Identical values can stand only once. Records with an inconclusive call do not appear. Where a call stands in place of a potency, no number is given. Active and inactive are the calls of the source. The call rests on the fitted dose curve; in most records, active means well fitted inhibition curve with a large enough effect in the repeat runs; inconclusive means weak or mixed curves; inactive means flat fitted curve, though single readings scatter.

molecular target: Luciferin 4-monooxygenase (Photinus pyralis) (UniProt P08659); test: qHTS assay to identify small molecule inhibitors of firefly luciferase (AID 1224835); further: nearly all actives have a fitted effect of over 25% in size; conditions: purified P. pyralis luciferase, luminescence inhibition; series mostly up to 115 µM
Sequence (P08659 whole entry, looked up): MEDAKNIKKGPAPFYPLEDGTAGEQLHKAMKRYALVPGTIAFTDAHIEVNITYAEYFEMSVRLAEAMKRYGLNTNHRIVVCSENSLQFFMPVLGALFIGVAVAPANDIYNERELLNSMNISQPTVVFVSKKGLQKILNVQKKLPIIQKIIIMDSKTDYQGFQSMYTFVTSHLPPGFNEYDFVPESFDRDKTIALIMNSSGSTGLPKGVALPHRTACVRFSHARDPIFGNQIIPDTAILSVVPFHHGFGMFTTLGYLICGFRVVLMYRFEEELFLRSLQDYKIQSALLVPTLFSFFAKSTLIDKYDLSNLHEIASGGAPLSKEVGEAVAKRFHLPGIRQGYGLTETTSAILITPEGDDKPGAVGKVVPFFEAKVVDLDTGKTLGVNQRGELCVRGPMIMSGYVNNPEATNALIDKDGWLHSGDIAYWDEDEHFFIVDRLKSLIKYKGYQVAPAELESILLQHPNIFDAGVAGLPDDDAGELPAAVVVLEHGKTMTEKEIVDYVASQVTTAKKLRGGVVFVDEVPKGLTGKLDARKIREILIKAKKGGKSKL
Source text: U.S. Tox21 Program National Center for Advancing Translational Sciences [NCATS] NIH Chemical Genomics Center [NCGC] U.S. Environmental Protection Agency [EPA] National Institutes of Environmental Health Sciences [NIEHS] National Toxicology Program [NTP] U.S. Food and Drug Administration [FDA] Tox21 Assay Overview: Firefly (Photinus pyralis) luciferase is one of the most commonly used transcriptional reporters. Firefly luciferase reporter-gene assays are generally considered one of the most sensitive assay types (Wood, 1995; Wood, 1998). However, it was initially observed, in 1991, by Thompson et al., that compounds that resemble the substrates of firefly luciferase (FLuc) can act as competitive inhibitors of the enzyme, and that these compounds, upon interaction with luciferase in the cell, can actually stabilize the protein and increase its half-life. Previous profiling work by other groups to determine the prevalence of compounds that affect FLuc enzymatic activity (PubChem AID 411) identified that ~3% of the MLSMR library (then at ~72K) inhibited FLuc. […] Thus the Tox21 10K library is profiled for activity against FLuc using a biochemical assay of purified FLuc and KM concentrations of FLuc substrates (D-luciferin and ATP).
These assay plates were then treated with 23nL of compound or DMSO using a Kalypsys pin tool, which allows for delivery of a 6-point interplate titration of each compound to the assay plate (quantitative HTS.) 1 uL of firefly luciferase mix (containing 50 mM Tris acetate, pH 7.6, 0.04 uM P. pyralis luciferase, 0.01% Tween, 0.05% BSA and dH2O) was then delivered by FRD to each well. Luciferase activity was then measured using a ViewLux CCD imager.

Structure (SMILES) | Potency
ClC(Cl)(Cl)c1ccccc1 | inactive
O=S(=O)(O)C(F)(F)C(F)(F)C(F)(F)C(F)(F)C(F)(F)C(F)(F)C(F)(F)C(F)(F)F | 75.8 µM (active) and 71 µM (active)
C[N+](C)(C)CC(=O)[O-] | inactive
CC(C)(c1ccc(OCC2CO2)cc1)c1ccc(OCC2CO2)cc1 (stereo not given) | inactive
CCN(CC)C(=O)C(C)Oc1cccc2ccccc12 (stereo not given) | inactive
Nc1ncn[nH]1 | inactive
ClCc1ccccn1 | inactive
NN=C(N)N | inactive
CCCCCCCCCC(CC)c1ccc(S(=O)(=O)O)cc1 (stereo not given) | inactive
O=C1Nc2ccc(Cl)cc2C(c2ccccc2)=NC1O (stereo not given) | inactive
CN(C)c1ccccc1 | inactive
CC(C)CON=O | inactive
Nc1ccc([N+](=O)[O-])cc1N | 79.6 µM (active)
Clc1cccc(C(Cl)(Cl)Cl)n1 | inactive
CC(C)(c1ccccc1)c1ccc(O)cc1 | inactive
CC(C)(O)C#N | inactive
CCC1(c2ccc(N)cc2)CCC(=O)NC1=O (stereo not given) | inactive
O=C(O)CF | inactive
CSc1nc(NC(C)C)nc(NC(C)C)n1 | inactive
Cc1cccc(N=Nc2ccc(N(C)C)cc2)c1 | 456 nM (active) and 894 nM (active)

Structure (SMILES) | Potency
CCNCC | inactive
O=NN1CCOCC1 | inactive
CCOC(=O)c1ccccc1N | inactive
N#CC(c1ccccc1)c1ccccc1 | inactive
CCNc1nc(Cl)nc(NC(C)(C)C#N)n1 | inactive
c1ccc(C2CO2)cc1 (stereo not given) | inactive
CC(O)CN(CC(C)O)CC(C)O (stereo not given) | inactive
C=CC(=O)OCC(CC)(COC(=O)C=C)COC(=O)C=C | inactive
CCOP(=O)(O)OCC (tested in a mixture with another compound) | inactive
Oc1ccc(Cl)cc1Cl | inactive
CCC/C=N/O | inactive
CCCCCCCCCCCCCl | inactive
CC(C)=CC1C(C(=O)OCN2C(=O)C3=C(CCCC3)C2=O)C1(C)C (stereo not given) | inactive
[CH3][Sn]([Cl])([Cl])[Cl] | inactive
OCCOCCO | inactive
C[C@]12CCC(=O)C=C1CC[C@@H]1[C@@H]2CC[C@@]2(C)[C@H]1CC[C@]2(C)O | inactive
Clc1ccc(C(Cl)(Cl)Cl)cc1 | inactive
O=C(O)c1nn(Cc2ccc(Cl)cc2Cl)c2ccccc12 | inactive
CC(C)(O)C(=O)Nc1ccc([N+](=O)[O-])c(C(F)(F)F)c1 | inactive
C[C@]12CC[C@H]3[C@@H](CCC4=CC(=O)CC[C@@H]43)[C@@H]1CC[C@@H]2O | inactive
